In PubChem BioAssay AID1345085 (National Center for Advancing Translational Sciences (NCATS), 2018):
Results filed as inconclusive are left out. Calls of active or inactive are those of the source. Calls come from the whole dose curve; as a rule, active = well fitted cell-killing curve with a large enough effect; inconclusive = small, poorly fitted or top-dose-only effect, or effect the other way; inactive = no such curve, though single readings can be large or run the other way.

These compounds were tested on CAOV3 (assay: Confirmatory qHTS for gynecologic anti-cancer compounds from libraries of approved drugs and bioactive compounds). Details: gynecologic cancer cell panel viability, ATPlite luminescence, 48 h; series mostly up to 57.6 µM; activity change, negative = viability loss: at the top concentration.
How it was run: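 IC50 values derive from an ATPlite ATP-content luminescence assay following 48 h treatment at 37 C. Each compound ran as an 11-concentration, threefold series (57.5 uM to 0.977 nM); HEK 293T served as control line for selectivity index.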
% is set by controls: 0 for no effect and ±100 for the full control effect; potency is the fitted concentration of half-maximal effect.
Note: nearly all actives have a fitted effect of over 55% in size.

SMILES | activity change, negative = viability loss | Potency
NCCOc1cc(C(=O)Nc2cc(OCCN)c3ccccc3n2)nc(C(=O)Nc2cc(OCCN)c3ccccc3n2)c1 | -15.8% (inactive) | –
CC(C)n1nc(-c2cc3cc(O)ccc3[nH]2)c2c(N)ncnc21 | – | 19.3 µM (active)
Cn1c(=O)c(-c2c(Cl)cccc2Cl)cc2cnc(Nc3cccc(C(=O)O)c3)nc21 | – | 2.73 µM (active)
CC[C@@]1(O)C(=O)OCc2c1cc1n(c2=O)Cc2c-1nc1ccccc1c2/C=N/OC(C)(C)C | – | 0.0968 µM (active)
O=C(c1ccc(F)c(F)c1Nc1ccc(I)cc1F)N1CC(O)([C@@H]2CCCCN2)C1 | – | 27.3 µM (active)
CCN[C@H]1C[C@H](C)S(=O)(=O)c2sc(S(N)(=O)=O)cc21 | 9.03% (inactive) | –
CCCCc1nc2cc(/C=C/C(=O)NO)ccc2n1CCN(CC)CC | – | 4.85 µM (active)
Nc1ncnc2c1ncn2[C@@H]1O[C@H](CO)C[C@H]1O | 15.8% (inactive) | –
COc1cccc2c1C(=O)c1c(O)c3c(c(O)c1C2=O)C[C@@](O)(C(=O)CO)C[C@@H]3O[C@H]1C[C@H](N)[C@H](O[C@@H]2CCCCO2)[C@H](C)O1 | – | 9.68 µM (active)
CCc1cccc(CC)c1NC(=O)N1Cc2[nH]nc(NC(=O)c3ccc(N4CCN(C)CC4)cc3)c2C1 | – | 2.43 µM (active)
CC[C@H](Nc1ncnc2nc[nH]c12)c1nc2cccc(F)c2c(=O)n1-c1ccccc1 | -13.8% [at 10.7 µM] (inactive) | –
COc1cc2nccc(Oc3ccc(NC(=O)C4(C(=O)Nc5ccc(F)cc5)CC4)cc3)c2cc1OC | – | 21.7 µM (active)
NC(=O)c1cnc(-c2ccc(C3(N)CCC3)cc2)c(-c2ccccc2)c1 | – | 30.6 µM (active)
